What all share (assay): NCI-60 one-dose screen, 48 h (100 = growth as untreated, 0 = no growth, -100 = all killed)
For one assay, the system named is SR leukemia. To be noted: 10 µM unless noted.
The test system of another assay is RPMI-8226 leukemia. To be noted: 10 µM.
In a further assay the test system is OVCAR-8 ovarian. To be noted: 10 µM unless noted.
In the next assay the test system is OVCAR-5 ovarian. To be noted: 10 µM unless noted.
The next assay deals with OVCAR-4 ovarian. The settings on record: 10 µM unless noted.
The test system of another assay is SK-OV-3 ovarian. The settings on record: 10 µM.
A further assay deals with IGROV1 ovarian. The settings on record: 10 µM unless noted.
The subject of the next assay is OVCAR-3 ovarian. The settings on record: 10 µM unless noted.
A further assay concerns HS 578T breast. The settings on record: 10 µM unless noted.
A further assay deals with NCI/ADR-RES ovarian. The settings on record: 10 µM unless noted.
Another assay has as its system T-47D breast. To be noted: 10 µM.
For another assay, the system named is BT-549 breast. To be noted: 10 µM unless noted.
Another assay relates to MDA-MB-435 melanoma. To be noted: 10 µM unless noted.
The test system of a further assay is SW-620 colon. The settings on record: 10 µM unless noted.
The next assay relates to MCF7 breast. The settings on record: 10 µM unless noted.
A further assay relates to HCT-116 colon. To be noted: 10 µM unless noted.
The next assay relates to HCC-2998 colon. To be noted: 10 µM unless noted.
The test system of a further assay is KM12 colon. To be noted: 10 µM unless noted.

In PubChem BioAssay (NCI) one finds growth data, which are given here for nine compounds.

Structures are written as SMILES. The panel holds about 83,000 compounds, 20% with a hit somewhere; the sample as a whole holds those more often.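 How to read the values: 0–100, growth inhibition (40 = 60% inhibited); 0, no net growth; -100 to 0, cell death (-40 = 40% of starting cells died; -100 = all dead).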 Values without a mark were called inactive. Active and inactive are the calls of the source. The calls were made as follows: active = growth percent below 10; inactive = the rest.

Turning to `COc1cc(C2=NN(c3ccc(S(N)(=O)=O)cc3)C(c3ccc(Cl)cc3)C2)cc(OC)c1OC` (stereo unspecified), the growth in the assay with SR leukemia was 17.5%; in the assay on RPMI-8226 leukemia it was -5.03% (active); in the assay with OVCAR-8 ovarian, 40%; in the assay with OVCAR-5 ovarian, 77.5%; in the assay with OVCAR-4 ovarian it was 42.4%; in the assay on SK-OV-3 ovarian, 77.9%. Moreover, the growth in the assay on IGROV1 ovarian was 60.9%; in the assay with OVCAR-3 ovarian it was 47.1%; with HS 578T breast, 58.4%; in the assay with NCI/ADR-RES ovarian, 37.5%; in the assay on T-47D breast, 20.4%; in the assay with BT-549 breast it was 57.9%. In addition, the growth with MDA-MB-435 melanoma was 29.2%; in the assay on SW-620 colon it was 44.3%; in the assay with MCF7 breast, 25.2%; in the assay on HCT-116 colon, 23.2%; in the assay on HCC-2998 colon it was 45.9%; in the assay with KM12 colon, 37.6%.
Consider `CCCCCCCCCCCCCCNc1nc(CO)ncc1-c1ccc(C(F)(F)F)cc1`, for which the growth with SR leukemia was 102%; in the assay with RPMI-8226 leukemia, 93.9%; in the assay on OVCAR-8 ovarian, 99.5%; with OVCAR-5 ovarian it was 103%; in the assay on OVCAR-4 ovarian it was 112%; in the assay with SK-OV-3 ovarian, 91.7%. Moreover, the growth with IGROV1 ovarian was 104%; with OVCAR-3 ovarian it was 103%; with HS 578T breast, 93.2%; with NCI/ADR-RES ovarian it was 100%; with T-47D breast, 95.6%; in the assay with BT-549 breast, 110%. Further, the growth is 102% in the assay on MDA-MB-435 melanoma; 103% in the assay on SW-620 colon; 96.2% in the assay on MCF7 breast; 94.1% with HCT-116 colon; 99.4% in the assay on HCC-2998 colon; 99.4% in the assay on KM12 colon.
Take `COc1ccc2c(c1)c(=O)oc1c(C)c(OCC(C)=O)ccc12`: the growth in the assay with SR leukemia was 116%; in the assay on RPMI-8226 leukemia, 92.6%; with OVCAR-8 ovarian it was 96.3%; in the assay on OVCAR-5 ovarian, 86.9%; in the assay on OVCAR-4 ovarian, 93.6%; in the assay with SK-OV-3 ovarian it was 110%. In addition, the growth was 111% in the assay on IGROV1 ovarian; 109% in the assay with OVCAR-3 ovarian; 33.6% with HS 578T breast; 97.6% in the assay with NCI/ADR-RES ovarian; 104% in the assay on T-47D breast; 102% in the assay with BT-549 breast. Besides, the growth is 89.4% with MDA-MB-435 melanoma; 101% with SW-620 colon; 101% in the assay with MCF7 breast; 104% with HCT-116 colon; 98.1% in the assay on HCC-2998 colon; 96.6% in the assay on KM12 colon.
On to `Cc1nc2cc(Nc3nc(Nc4ccc(F)cc4)nc(-c4ccc(Cl)cc4)n3)ccc2n1Cc1ccccc1`, for which the growth is -19.4% (active) in the assay with SR leukemia; 0.193% (active) in the assay with RPMI-8226 leukemia; 62.8% in the assay with OVCAR-8 ovarian; 92.3% with OVCAR-5 ovarian; 58.6% with OVCAR-4 ovarian; 92.9% in the assay on SK-OV-3 ovarian. Further, the growth is 48.7% with IGROV1 ovarian; 57.3% in the assay on OVCAR-3 ovarian; 75.4% in the assay with HS 578T breast; 59.1% in the assay on NCI/ADR-RES ovarian; 30.7% in the assay with T-47D breast; 101% in the assay on BT-549 breast. Also, the growth with MDA-MB-435 melanoma is 66.2%; in the assay on SW-620 colon, 68.1%; with MCF7 breast it was 42.4%; in the assay on HCT-116 colon it was 50.3%; in the assay with HCC-2998 colon it was 81.6%; with KM12 colon, 37.2%.
As to `Clc1ccc(C2=NN(c3ccccc3)[C@H](c3cn(-c4ccccc4)nc3-c3ccccc3)C2)cc1`, the growth was 118% with SR leukemia; 112% with RPMI-8226 leukemia; 106% in the assay on OVCAR-8 ovarian; 97.8% in the assay on OVCAR-5 ovarian; 105% in the assay with OVCAR-4 ovarian; 107% in the assay with SK-OV-3 ovarian. The growth was 104% in the assay on IGROV1 ovarian; 113% in the assay with OVCAR-3 ovarian; 131% with HS 578T breast; 105% with NCI/ADR-RES ovarian; 112% in the assay on T-47D breast; 112% with BT-549 breast. The growth was 99.8% in the assay with MDA-MB-435 melanoma; 107% in the assay with SW-620 colon; 97.5% in the assay with MCF7 breast; 90% with HCT-116 colon; 103% with HCC-2998 colon; 104% in the assay with KM12 colon.
Consider `Cc1nc2cc(Nc3nc(N4CCCCC4)nc(N4CCOCC4)n3)ccc2n1Cc1ccccc1`, for which the growth was 25.2% with SR leukemia; 17.7% in the assay with RPMI-8226 leukemia; 27.6% in the assay with OVCAR-8 ovarian; 55.8% in the assay on OVCAR-5 ovarian; -63.9% (active) with OVCAR-4 ovarian; 39.8% in the assay with SK-OV-3 ovarian. The growth in the assay on IGROV1 ovarian is 47%; in the assay on OVCAR-3 ovarian it was -3.53% (active); with HS 578T breast, 34.6%; in the assay on NCI/ADR-RES ovarian it was 27%; with T-47D breast it was -8% (active); with BT-549 breast, 63.2%. Also, the growth was 52.8% in the assay on MDA-MB-435 melanoma; 44.1% with SW-620 colon; 65.5% with MCF7 breast; -49.9% (active) in the assay with HCT-116 colon; 94.3% in the assay on HCC-2998 colon; 18.3% with KM12 colon.
In the case of `CN1CCn2c(c(Sc3ccc(C(=O)NO)cc3)c3ccccc32)C1=O`, the growth in the assay with SR leukemia is 0.516% (active); with RPMI-8226 leukemia, -19.9% (active); with OVCAR-8 ovarian, -46.5% (active); with OVCAR-5 ovarian it was 24.3%; in the assay with OVCAR-4 ovarian, 14%; in the assay with SK-OV-3 ovarian, 57.4%. Further, the growth in the assay with IGROV1 ovarian was -44.1% (active); with OVCAR-3 ovarian, -32.5% (active); with HS 578T breast, 49.3%; with NCI/ADR-RES ovarian, 64.1%; with T-47D breast it was 14.6%; in the assay with BT-549 breast it was 2.47% (active). Further, the growth was -74.6% (active) in the assay with MDA-MB-435 melanoma; -14.4% (active) with SW-620 colon; 27.1% in the assay with MCF7 breast; -39.3% (active) in the assay on HCT-116 colon; -37.8% (active) with HCC-2998 colon; -51.4% (active) in the assay with KM12 colon.
For `CS(=O)(=O)Nc1cccc(C(=O)NCc2ccc(N3CCOCC3)cc2)c1`, the growth with SR leukemia was 93.3%; with RPMI-8226 leukemia, 99.7%; in the assay on OVCAR-8 ovarian, 104%; in the assay on OVCAR-5 ovarian it was 107%; in the assay on OVCAR-4 ovarian, 107%; in the assay on SK-OV-3 ovarian it was 107%. Also, the growth is 114% in the assay on IGROV1 ovarian; 108% with OVCAR-3 ovarian; 104% in the assay on HS 578T breast; 111% with NCI/ADR-RES ovarian; 95.4% in the assay on T-47D breast; 95.6% with BT-549 breast. In addition, the growth with MDA-MB-435 melanoma is 105%; in the assay with SW-620 colon, 108%; with MCF7 breast it was 99%; with HCT-116 colon it was 101%; in the assay with HCC-2998 colon, 106%; in the assay on KM12 colon, 97.1%.
In the case of `CC1(C)N=C(N)N=C(N)N1c1cccc(OCCOc2cccc([N+](=O)[O-])c2)c1`, the growth in the assay with SR leukemia is 15.9%; in the assay with RPMI-8226 leukemia, 52.4%; with OVCAR-8 ovarian, 105%; in the assay on OVCAR-5 ovarian, 32%; in the assay on OVCAR-4 ovarian it was 81.3%; with SK-OV-3 ovarian it was 70%. Besides, the growth is 29.7% in the assay with IGROV1 ovarian; 45.3% with OVCAR-3 ovarian; 82% in the assay with HS 578T breast; 107% in the assay on NCI/ADR-RES ovarian; 83.1% in the assay on T-47D breast; 37.8% in the assay on BT-549 breast. Also, the growth in the assay on MDA-MB-435 melanoma is 17.8%; in the assay on SW-620 colon, 48.6%; with MCF7 breast, 29%; with HCC-2998 colon, 47.6%; with KM12 colon, 22.2%.
